Source: ChEMBL document CHEMBL1157539, “Thousands of chemical starting points for antimalarial lead identification” (Nature, 2010)

tested on: HepG2; experiment: GSK_TCMDC: Percent inhibition of human HepG2 cell line. Test compounds present at 10uM.; type: functional

**Q.** O=C(Nc1ccc(-c2cccc(-c3nc4cc(C(F)(F)F)ccc4[nH]3)c2)cc1)c1ccoc1 was tested. Which Inhibition did it give?
**A.** 52%

**Q.** How did the Inhibition turn out when N#Cc1ccc(C=Cc2nccc3c2[nH]c2ccccc23)cc1 was run?
**A.** 33%

**Q.** Which Inhibition does the source give for COc1cc2c(cc1S(=O)(=O)c1ccc(NC(=O)Nc3ccc(F)cc3)cc1)CCN(C)CC2.Cl here?
**A.** 0%

**Q.** With COc1ccc(CCNc2nc(SCc3ccccc3Cl)nc3ccccc23)cc1OC as the molecule, how does the Inhibition read?
**A.** 27%

**Q.** How did the Inhibition turn out when CC(=O)N1CCC(C(=O)Nc2ccc(-c3cccc(-c4nc5cccc(C)c5[nH]4)c3)cc2)CC1 was run?
**A.** 85%

**Q.** For COc1ccc(-c2nc3cc4ccccc4nc3[nH]2)c(OCC(O)CNC(C)C)c1.Cl (stereo not given), which Inhibition is on record?
**A.** 19%

**Q.** How did the Inhibition turn out when CCOC(=O)N1CCN(CCCNc2c3ccc(Cl)cc3nc3ccc(OC)cc23)CC1 was run?
**A.** 52%

**Q.** For OCCn1c(CNCCCNc2nc3ccccc3[nH]2)cc2c(Cl)cc(Cl)cc21, which Inhibition is on record?
**A.** 29%

**Q.** How did the Inhibition turn out when CC1(C)C(N(O)C(=O)Nc2ccc(Cl)c(Cl)c2)N(c2ccc(Cl)c(Cl)c2)C(=O)N1CCc1ccccc1 (stereo not given) was run?
**A.** 10%

**Q.** How did the Inhibition turn out when COc1cc(Nc2ncnc3cc(OC)c(OC)cc23)cc([N+](=O)[O-])c1.Cl was run?
**A.** 8%

**Q.** CC(=O)/N=C1\N=C(NC(C)=O)NC(C)(C)N1OCCCOc1ccc(Cl)c(Cl)c1 was tested. Which Inhibition did it give?
**A.** 65%

**Q.** For CC(C)CCNc1nc2ccccc2nc1Nc1cccc(C(F)(F)F)c1, which Inhibition is on record?
**A.** 12%

**Q.** COc1cc(CNCCCCCCNCc2cc(OC)c(OC)c3ccccc23)c2ccccc2c1OC.CS(=O)(=O)O was tested. Which Inhibition did it give?
**A.** 100%

**Q.** With CC(C)Oc1ccc(C=CC(=O)Nc2noc3ccccc23)cc1 as the molecule, how does the Inhibition read?
**A.** 2%

**Q.** For Cl.O=c1cc(NCCCNCc2ccc(Cl)c(Cl)c2)[nH]c2ccc(Oc3ccccc3)cc12, which Inhibition is on record?
**A.** 1%

**Q.** For Cc1cccc2nc(-c3ccc(-c4cccc(CN5CCC(C(N)=O)CC5)c4)s3)[nH]c12.O=C(O)C(F)(F)F, which Inhibition is on record?
**A.** 1%

**Q.** How did the Inhibition turn out when CNC(=O)C(NC(=O)c1ccccc1C(=O)OC)c1ccccc1 (stereo not given) was run?
**A.** 4%

**Q.** Which Inhibition does the source give for CN1CCN(c2cccc(Nc3nccc(NCC(O)c4ccccc4)n3)c2)CC1 (stereo not given) here?
**A.** 30%

**Q.** Br.CC1(C)NC(N)=NC(=N)N1OCCCOc1cccc(Cl)c1 was tested. Which Inhibition did it give?
**A.** 65%

**Q.** How did the Inhibition turn out when Cc1noc(C)c1-c1cccc(CNCc2ccc(-c3cccc(-c4nc5cc(F)ccc5[nH]4)c3)cc2)c1.O=C(O)C(F)(F)F was run?
**A.** 37%

**Q.** For O=C(/C=C/c1ccc(Cl)cc1)NCCCCCN1CCCN(C(=O)Nc2ccc(F)c(Cl)c2)CC1, which Inhibition is on record?
**A.** 29%

**Q.** With CCc1c(C)nc(-n2nc(C)cc2NC(=O)C2c3ccccc3Oc3ccccc32)[nH]c1=O as the molecule, how does the Inhibition read?
**A.** 37%

**Q.** With C=CCc1cc(SC)ccc1Oc1ccc(N)cc1.Cl as the molecule, how does the Inhibition read?
**A.** 12%

**Q.** Which Inhibition does the source give for CCCCCCCN(Cc1ccc(OC(C)(C)C(=O)OCC)cc1)C(=O)Nc1ccccc1OC(F)(F)F here?
**A.** 0%

**Q.** With CC1(C)CCCC(=Cc2ccc(Br)cc2)C1(O)Cn1ccnc1 (stereo not given) as the molecule, how does the Inhibition read?
**A.** 7%

**Q.** For COc1ccc2nc(-c3ccc(C(=O)NCCCN4CCN(c5cc(Cl)ccc5OC)CC4)cc3OC)[nH]c2c1, which Inhibition is on record?
**A.** 0%

**Q.** Which Inhibition does the source give for O=C(O)C(F)(F)F.OCC1CCN(Cc2ccc(-c3ccc(-c4nc5cc(F)ccc5[nH]4)s3)cc2)CC1 here?
**A.** 14%

**Q.** With CC(=O)Nc1cc(C(=O)Nc2cccc(-c3cccc(-c4nc5cc(C(F)(F)F)ccc5[nH]4)c3)c2)ccc1C as the molecule, how does the Inhibition read?
**A.** 56%

**Q.** Cc1noc(C)c1-c1ccc(C(=C2CCCCCC2)c2ccc(O)cc2)cc1 was tested. Which Inhibition did it give?
**A.** 0%

**Q.** With COc1cc(OC)cc(C(=O)Nc2cccc(-c3cn4ccc(C)cc4n3)c2)c1 as the molecule, how does the Inhibition read?
**A.** 4%

**Q.** N=C(NCc1ccc(O)cc1)Nc1nc(-c2ccc(OCCCn3ccnc3)cc2)cs1 was tested. Which Inhibition did it give?
**A.** 13%

**Q.** With COc1ccc(CNC2Cc3ccccc3C2)cc1-c1ccc(S(=O)(=O)NCCc2ccccn2)s1.O=C(O)C(F)(F)F as the molecule, how does the Inhibition read?
**A.** 11%

**Q.** With Cc1cccc2nc(-c3cccc(-c4cccc(NC(=O)Nc5ccc(Cl)c(Cl)c5)c4)c3)[nH]c12 as the molecule, how does the Inhibition read?
**A.** 24%

**Q.** With Cc1cc(C)n(Cc2ccc(C(=O)NCC3CCCCC3)cc2)n1 as the molecule, how does the Inhibition read?
**A.** 0%

**Q.** With Cc1ccc(CN2CCN(c3cc4c(cc3Cl)CCN4C(=O)Cc3ccc(NC(=O)c4ccc(C(F)(F)F)cc4)cc3)CC2)cc1 as the molecule, how does the Inhibition read?
**A.** 15%

**Q.** Which Inhibition does the source give for N.Nc1nc2c(ncn2COC2COP(=O)(O)OC2)c(=O)[nH]1 (stereo not given) here?
**A.** 7%

**Q.** Cn1nccc1C(=O)NCCNCc1ccc(-c2cccc(-c3nc4cc(F)ccc4[nH]3)c2)cc1.O=C(O)C(F)(F)F was tested. Which Inhibition did it give?
**A.** 37%

**Q.** With O=C(Nc1ccc(-c2cccc(-c3nc4cc(C(F)(F)F)ccc4[nH]3)c2)cc1)c1cccnc1 as the molecule, how does the Inhibition read?
**A.** 74%

**Q.** With COC(=O)c1cccc(NC(=O)NC2CCN(c3ccnc(Nc4ccc(F)cc4)n3)C2)c1 (stereo not given) as the molecule, how does the Inhibition read?
**A.** 5%

**Q.** With COc1ccc2[nH]ccc(=NN=Cc3ccc(N(C)C)cc3)c2c1 as the molecule, how does the Inhibition read?
**A.** 4%
